About 2,100 (0.62%) of roughly 340,000 compounds were called active.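 The calls were made as follows: active = first-screen hits whose inhibition reached a set limit at any dose in the follow-up dose series; inconclusive = inhibition above the set first-screen limit but never retested; inactive = the rest.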 The list is a sample of the results. Entries with a potency or affinity are not part of this list.

Data on 28 compounds can be found in PubChem BioAssay AID624330 (Southern Research Specialized Biocontainment Screening …, 2012).

The target in the experiment is Rac GTPase-activating protein 1 (Homo sapiens) (UniProt Q9H0H5). In words: blockers of MgcRacGAP-driven Rac1 GTP hydrolysis – biochemical, ADP Hunter fluorescence, primary and confirmatory, confirmation (AID 624330).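 Also: fluorescence reports GDP produced by GAP-driven GTP hydrolysis.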 As to conditions: MgcRacGAP-stimulated Rac1 GTP hydrolysis, at 30 µM, hits give high values, GST-tagged Rac1 F28L mutant substrate.
Sequence of Rac GTPase-activating protein 1 (Homo sapiens) (Q9H0H5 whole entry, looked up): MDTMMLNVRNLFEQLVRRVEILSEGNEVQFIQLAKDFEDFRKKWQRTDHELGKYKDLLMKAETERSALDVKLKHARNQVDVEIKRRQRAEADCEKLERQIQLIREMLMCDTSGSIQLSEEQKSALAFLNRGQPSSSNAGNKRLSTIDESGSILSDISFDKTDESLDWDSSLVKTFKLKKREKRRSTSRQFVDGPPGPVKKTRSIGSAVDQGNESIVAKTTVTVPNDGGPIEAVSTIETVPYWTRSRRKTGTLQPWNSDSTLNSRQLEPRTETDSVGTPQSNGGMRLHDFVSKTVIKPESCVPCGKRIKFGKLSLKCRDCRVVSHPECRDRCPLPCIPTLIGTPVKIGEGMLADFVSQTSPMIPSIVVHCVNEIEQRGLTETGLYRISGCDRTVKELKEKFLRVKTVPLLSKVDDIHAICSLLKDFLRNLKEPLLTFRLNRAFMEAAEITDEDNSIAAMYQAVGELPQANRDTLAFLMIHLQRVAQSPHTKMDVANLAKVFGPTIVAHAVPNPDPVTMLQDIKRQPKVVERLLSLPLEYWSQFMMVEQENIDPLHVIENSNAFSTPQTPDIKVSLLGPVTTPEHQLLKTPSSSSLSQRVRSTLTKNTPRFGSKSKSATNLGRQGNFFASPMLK
Turning to `Cc1ccc[n+](CC(=O)c2ccc(Br)cc2)c1C`, the inhibition is -7.12% (inactive).

Regarding `Nc1ccccc1C=C1Cc2ccccc2C1=O`, the inhibition was 3.76% (inactive).

As for `CC(C)c1ccc(OCC(=O)NCc2ccco2)cc1`, the inhibition was 6.29% (inactive).

Turning to `O=C(NCc1ccco1)c1ccc(COc2ccc(Cl)cc2)cc1`, the inhibition was -1.23% (inactive).

As for `Cc1noc(C)c1S(=O)(=O)Nc1ccc2c(c1)C(=O)N([C@H](C)CO)C[C@@H](C)[C@@H](CN(C)Cc1ccc3c(c1)OCO3)O2`, the inhibition is 1.37% (inactive).

`CC(=O)Nc1ccc(S(=O)(=O)N2CCC(N3CCCC3)CC2)cc1`: the inhibition was 18.2% (inactive).

In the case of `Cc1ncc([N+](=O)[O-])n1Cc1cccc2ccccc12`, the inhibition is 5.41% (inactive).

For `CCCNC(=O)NC(=O)COC(=O)CNS(=O)(=O)/C=C/c1ccccc1`, the inhibition was 6.44% (inactive).

Consider `O=C(c1sc2ccccc2c1Cl)N1CCN(c2ccc(F)cc2)CC1`, for which the inhibition was 3.37% (inactive).

On to `COc1ccc(-n2c(=O)c3ccccc3c3ccccc3c2=O)cc1`, for which the inhibition was 11.5% (inactive).

For `Cn1sc2ccccc2c1=O`, the inhibition was 18% (inactive).

Take `Cc1ccc(Cn2c(=O)sc3ccccc3c2=O)cc1`: the inhibition was 5.22% (inactive).

As to `O=C(O)c1cn(-c2ccc(F)cc2)c(=O)c2ccccc12`, the inhibition is 8.79% (inactive).

For the compound `O=c1sc2ccccc2c(=O)n1Cc1ccccc1F`, the inhibition was 7.23% (inactive).

Turning to `O=c1c2ccccc2sn1-c1ccc(S(=O)(=O)N2CCCC2)cc1`, the inhibition is 21.2% (inactive).

Regarding `COc1ccc(Cn2c(=O)sc3ccccc3c2=O)cc1`, the inhibition is 3.77% (inactive).

`COc1ccc(NC(=O)COC(C)=O)cc1Cl`: the inhibition was 3.23% (inactive).

For the compound `CCOc1ccc(S(=O)(=O)NCCC(=O)NCC(c2cccs2)N(C)C)cc1` (stereo not drawn), the inhibition is 8.66% (inactive).

`C#CCNc1cc(C)nc2ncnn12`: the inhibition was 1.75% (inactive).

On to `CC(C)CNC(=S)N(CCO)Cc1cc2cc3c(cc2[nH]c1=O)OCO3`, for which the inhibition is 14.8% (inactive).

Consider `CC(=C1SC(=S)NC1=O)c1ccccc1`, for which the inhibition is -4.42% (inactive).

Take `O=C(/C=N/NC(=O)c1ccc(Cl)cc1Cl)c1ccccc1`: the inhibition is 15% (inactive).

Take `COc1ccccc1-n1c(SCC(=O)NC2CCCCC2)nc2c(c1=O)SCC2`: the inhibition is 12.8% (inactive).

As for `COc1ccc(C(=O)Nc2ccccc2NC(=O)c2ccco2)cc1OC`, the inhibition was 11% (inactive).

With `C/C(=C\C(=O)c1ccc(F)cc1)Nc1ccc(N2CCOCC2)cc1`, the inhibition was 15.3% (inactive).

Take `CCCCNC(=S)Nc1ccc(Cl)cc1`: the inhibition is 8.23% (inactive).

For the compound `O=C(NCCNC(=O)Nc1ccc(Cl)cc1)Nc1ccc(Cl)cc1`, the inhibition is 0.54% (inactive).

As for `CCOc1ccccc1CNC(=O)C1CCN(c2nn3c(=O)cc(C)nc3s2)CC1`, the inhibition is 10.9% (inactive).

One may read the inhibition as the change of the read-out against control, counted positive when it falls.
